# Measured values as given in PubChem BioAssay.
# Active and inactive are the calls of the source.
# Tests used:
# [1] = E. coli DRC41 culture turbidity changes, primary screen, E. coli filamentation inducer project, strain DRC41, OD650, 48 h (AID 1152);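 also: E. coli MC1000 strain DRC41 lacking acrAB efflux pump and sulA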; conditions: E. coli DRC41 (acrAB sulA), higher = more signal, called active from +8 up or from −8 down
# [2] = small-molecule binders of probe aLefty1, primary screen, biochemical, small-molecule microarray, 635/667 nm fluorescence (AID 1153); conditions: higher = more signal;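 also: score merges spot fluorescence with signal-to-noise ratio from the scanned slide images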
# [3] = PSAC antagonists in infected red cells, primary screen, cell-based, P. falciparum Indochina, OD700, 1 h (AID 1154); conditions: P. falciparum Indochina infected RBC osmotic lysis, higher = more signal, called active from +8 up or from −8 down
# [4] = PSAC antagonists in infected red cells, primary screen, cell-based, P. falciparum Indochina, OD700, 2 h (AID 1155);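 also: lysis reports solute entry through the parasite surface anion channel PSAC; channel blockers reduce lysis of infected cells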; conditions: P. falciparum Indochina infected erythrocytes, osmotic lysis OD700; higher = more signal, called active from +8 up or from −8 down
# [5] = osmotic lysis modulators in infected erythrocytes, primary screen, PSAC antagonist project, cell-based, P. falciparum Indochina, OD700, 3 h (AID 1156); conditions: higher = more signal, called active from +8 up or from −8 down
# [6] = PSAC antagonists in infected red cells, primary screen, cell-based, P. falciparum Indochina, OD700, 18 h (AID 1157); conditions: P. falciparum Indochina infected erythrocytes, osmotic lysis OD700, 18 h; higher = more signal, called active from +8 up or from −8 down
# [7] = modulators of S6 phosphorylation in cells, primary screen, cell-based, A549, cytoblot, luminescence, serum-stimulated (AID 1158); conditions: A549 phospho-S6 cytoblot, 5 h, higher = more signal;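 also: serum-stimulated A549 lung adenocarcinoma cells; signal is phosphorylated S6 detected by cytoblot immunostaining with HRP secondary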
# [8] = molecular target: NADPH oxidase 2 (Homo sapiens) (UniProt P04839); test: NOX2-dependent H2O2 signal modulators, primary screen, NOX inhibitor project, cell-based, HEK293-NOX2, PMA-stimulated, Amplex Red fluorescence (AID 1159); conditions: 45 min, higher = more signal, called active from +8 up or from −8 down; also: test concentration not given here
# Chain of NADPH oxidase 2 (Homo sapiens) (P04839 whole entry, looked up): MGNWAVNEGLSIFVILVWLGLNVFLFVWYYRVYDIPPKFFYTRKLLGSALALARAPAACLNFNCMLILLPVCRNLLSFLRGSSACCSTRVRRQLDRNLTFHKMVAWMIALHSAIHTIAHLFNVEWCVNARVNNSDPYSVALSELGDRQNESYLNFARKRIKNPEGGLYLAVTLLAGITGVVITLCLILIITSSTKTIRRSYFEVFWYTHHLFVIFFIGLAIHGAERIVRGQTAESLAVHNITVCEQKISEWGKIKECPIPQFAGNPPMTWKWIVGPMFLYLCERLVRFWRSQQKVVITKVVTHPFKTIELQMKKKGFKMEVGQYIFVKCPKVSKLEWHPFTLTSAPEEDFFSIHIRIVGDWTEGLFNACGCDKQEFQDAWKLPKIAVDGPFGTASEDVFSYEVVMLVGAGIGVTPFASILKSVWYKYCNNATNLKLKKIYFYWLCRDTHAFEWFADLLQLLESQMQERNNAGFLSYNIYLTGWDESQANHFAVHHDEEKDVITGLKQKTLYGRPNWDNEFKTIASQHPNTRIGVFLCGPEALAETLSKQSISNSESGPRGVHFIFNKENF
# [9] = molecular target: NADPH oxidase 4 (Homo sapiens) (UniProt Q9NPH5); test: NOX4-dependent H2O2 signal modulators, primary screen, NOX inhibitor project, cell-based, HEK293-NOX4, tetracycline-induced, Amplex Red fluorescence (AID 1160); conditions: 45 min, higher = more signal, called active from +8 up or from −8 down
# Chain of NADPH oxidase 4 (Homo sapiens) (Q9NPH5 whole entry, looked up): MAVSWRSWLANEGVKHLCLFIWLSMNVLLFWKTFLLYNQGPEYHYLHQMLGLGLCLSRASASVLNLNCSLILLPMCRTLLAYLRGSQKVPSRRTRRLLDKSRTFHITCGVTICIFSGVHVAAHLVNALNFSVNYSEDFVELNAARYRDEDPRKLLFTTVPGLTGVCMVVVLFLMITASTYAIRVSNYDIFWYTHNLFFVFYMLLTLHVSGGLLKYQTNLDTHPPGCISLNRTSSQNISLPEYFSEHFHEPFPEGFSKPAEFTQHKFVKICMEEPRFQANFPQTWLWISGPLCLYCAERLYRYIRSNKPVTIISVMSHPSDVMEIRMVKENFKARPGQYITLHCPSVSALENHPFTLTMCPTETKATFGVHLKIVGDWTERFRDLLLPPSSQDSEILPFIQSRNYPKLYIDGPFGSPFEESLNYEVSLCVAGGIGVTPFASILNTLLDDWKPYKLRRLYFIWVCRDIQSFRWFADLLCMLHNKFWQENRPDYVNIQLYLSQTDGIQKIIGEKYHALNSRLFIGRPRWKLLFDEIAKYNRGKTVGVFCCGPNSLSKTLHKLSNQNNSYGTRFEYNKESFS
# [10] = molecular target: NADPH oxidase 5 (Homo sapiens) (UniProt Q96PH1); test: NOX5-dependent H2O2 signal modulators, primary screen, NOX inhibitor project, cell-based, HEK293-NOX5, Amplex Red fluorescence (AID 1161); conditions: HEK293-NOX5, ionomycin, 45 min, higher = more signal
# Chain of NADPH oxidase 5 (Homo sapiens) (Q96PH1 whole entry, looked up): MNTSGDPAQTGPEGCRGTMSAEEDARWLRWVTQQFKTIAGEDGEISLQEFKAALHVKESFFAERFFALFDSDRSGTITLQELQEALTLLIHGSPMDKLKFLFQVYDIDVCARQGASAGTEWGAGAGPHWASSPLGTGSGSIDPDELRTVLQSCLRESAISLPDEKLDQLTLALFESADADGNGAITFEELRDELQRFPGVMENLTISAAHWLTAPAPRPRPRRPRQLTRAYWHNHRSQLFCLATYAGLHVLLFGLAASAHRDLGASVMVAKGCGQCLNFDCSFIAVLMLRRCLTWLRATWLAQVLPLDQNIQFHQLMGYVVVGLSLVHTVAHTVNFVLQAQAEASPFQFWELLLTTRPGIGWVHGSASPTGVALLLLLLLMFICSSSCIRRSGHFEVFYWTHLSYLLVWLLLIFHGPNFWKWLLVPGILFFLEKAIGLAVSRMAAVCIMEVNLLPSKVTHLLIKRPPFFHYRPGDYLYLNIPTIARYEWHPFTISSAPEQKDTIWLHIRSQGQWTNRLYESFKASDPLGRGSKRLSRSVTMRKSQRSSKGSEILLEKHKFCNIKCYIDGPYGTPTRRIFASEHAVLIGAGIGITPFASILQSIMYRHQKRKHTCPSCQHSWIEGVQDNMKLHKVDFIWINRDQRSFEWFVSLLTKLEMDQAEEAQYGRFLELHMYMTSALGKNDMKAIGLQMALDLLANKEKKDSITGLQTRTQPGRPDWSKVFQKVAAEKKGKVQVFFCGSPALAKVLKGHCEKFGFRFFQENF
SMILES,z-score [1],composite z-score [2],z-score [3],z-score [4],z-score [5],z-score [6],z-score [7],z-score [8],z-score [9],z-score [10]
CC(C)N1CC=CC23O[C@@H]4C=CCOC(=O)[C@@H]4[C@H]2C(=O)N(CCO)[C@@H]3C1=O (stereo not given in full),0.759 (inactive),-0.0559,-0.0173 (inactive),0.257 (inactive),-0.288 (inactive),0.6 (inactive),0.121,0.603 (inactive),0.865 (inactive),0.913
COC(=O)C(CC#Cc1ccc2c(c1)[C@]1(C(=O)N2)[C@H](c2ccc(OCCO)cc2)N2[C@H](c3ccccc3)[C@H](c3ccccc3)OC(=O)[C@H]2[C@@H]1C(=O)NC[C@H](O)c1ccccc1)C(=O)OC,1.57 (inactive),0.0903,2.5 (inactive),1.14 (inactive),0.829 (inactive),0.664 (inactive),0.219,2.1 (inactive),1.2 (inactive),0.489
C=CCNC(=O)[C@@H]1[C@H]2C(=O)O[C@H](c3ccccc3)[C@H](c3ccccc3)N2[C@H](c2ccc(OCCO)cc2)[C@@]12C(=O)Nc1ccccc12,1.52 (inactive),0.0235,5.12 (inactive),0.39 (inactive),-0.844 (inactive),0.002 (inactive),4.16,1.38 (inactive),0.767 (inactive),-0.355
CCOC(=O)C[C@H]1[C@H](OC(=O)c2ccc(-c3ccccc3)cc2)[C@@H](NC(=O)c2ccc(-c3ccccc3)cc2)c2cc(OCCCO)ccc2N1C(=O)Cc1ccc(OC)cc1,-0.783 (inactive),-0.0061,11.4 (active),0.618 (inactive),-0.397 (inactive),0.602 (inactive),0.491,-1.3 (inactive),0.622 (inactive),-0.0798
NCCCCCCNC(=O)[C@H]1C[C@H]2C(=O)NCC(=O)N2[C@H]1c1cccc(OCCO)c1,1.17 (inactive),0.119,1.68 (inactive),-0.0225 (inactive),-1.63 (inactive),0.202 (inactive),0.384,0.719 (inactive),0.513 (inactive),1.36
CC(C)NC(=O)[C@@H]1c2ccccc2C(=O)N(Cc2ccccc2)[C@H]1c1ccc(CO)cc1,-0.355 (inactive),0.108,1.36 (inactive),0.573 (inactive),1.65 (inactive),0.351 (inactive),0.0506,-0.767 (inactive),0.333 (inactive),-1.66
COc1ccc(C#Cc2ccc3c(c2)[C@]2(C(=O)N3)[C@H](c3ccc(O)cc3)N3[C@H](c4ccccc4)[C@H](c4ccccc4)OC(=O)[C@H]3[C@@H]2C(=O)N2CCCCCCC2)cc1,0.777 (inactive),2.53,-0.212 (inactive),-0.763 (inactive),-0.272 (inactive),-1.29 (inactive),2.87,0.723 (inactive),-0.00989 (inactive),0.855
O=C1C[C@]2(c3ccc([N+](=O)[O-])cc3)C(=O)N(CC(F)(F)F)c3cc(CO)ccc3[C@H]2N1CC12CC3CC(CC(C3)C1)C2,0.458 (inactive),-0.629,0.56 (inactive),-0.365 (inactive),0.12 (inactive),0.255 (inactive),0.229,-0.347 (inactive),0.375 (inactive),0.0968
Cc1ccc(S[C@]2(C(=O)NCc3ccccc3)CC(=O)N(Cc3ccccc3Cl)[C@@H]2c2ccc(CO)cc2I)cc1,0.196 (inactive),0.0903,3.44 (inactive),0.68 (inactive),1.9 (inactive),0.255 (inactive),0.379,2.76 (inactive),-0.824 (inactive),0.774
COCCOC(=O)N1C(=O)[C@@]2(c3cc(C#CC4(O)CCCCCC4)ccc31)[C@H](C(=O)N1CCCCCCC1)[C@H]1C(=O)O[C@H](c3ccccc3)[C@H](c3ccccc3)N1[C@@H]2c1ccccc1OCCO,0.139 (inactive),2.53,1.04 (inactive),1.53 (inactive),1.05 (inactive),1.07 (inactive),0.535,0.528 (inactive),-0.409 (inactive),1.29
CC(=O)NCCCC[C@@H]1NC(=O)[C@@H]2C[C@H](C(=O)NCCCCN(C)C)[C@H](c3ccc(O)cc3)N2C1=O,1.62 (inactive),-0.29,0.453 (inactive),-0.233 (inactive),1.13 (inactive),0.153 (inactive),-0.051,0.0273 (inactive),0.192 (inactive),0.546
COc1ccc(C(=O)Nc2cccc(CN3C(=O)[C@]4(O[C@H](CC(=O)N5CCC[C@H]5CO)[C@@H]([Si](C)(C)c5ccc(OC)cc5)[C@@H]4C)c4ccccc43)c2)cc1,0.0295 (inactive),-0.012,4.29 (inactive),1.45 (inactive),-0.546 (inactive),0.451 (inactive),1.97,2.73 (inactive),1.65 (inactive),4.27
CC(C)N1C(=O)c2ccccc2[C@@H](C(=O)NCCCN(C)C)[C@@H]1c1ccc(CO)cc1,-0.534 (inactive),1.17,2.45 (inactive),-0.0098 (inactive),2.5 (inactive),0.181 (inactive),-0.0692,1.08 (inactive),-0.858 (inactive),-1.54
CCCCC=C[C@@H](NC(=O)c1ccc(C(=O)OC)cc1)c1ccccc1,-1.63 (inactive),0.317,2.85 (inactive),0.589 (inactive),0.63 (inactive),0.569 (inactive),0.12,-1.88 (inactive),-3.48 (inactive),0.0463
Cc1ccccc1C(O)C1C=CC2C(=O)N(C)C(=O)C2N1N1CCCCC1 (stereo not given),-1.52 (inactive),0.563,0.234 (inactive),0.479 (inactive),0.126 (inactive),1.02 (inactive),-0.467,-0.182 (inactive),0.0457 (inactive),-1.46
COC(=O)C(CC#Cc1ccc2c(c1)[C@]1(C(=O)N2)[C@H](C(=O)NC[C@H](O)c2ccccc2)[C@H]2C(=O)O[C@H](c3ccccc3)[C@H](c3ccccc3)N2[C@@H]1c1ccc(OCCO)cc1)C(=O)OC,-0.658 (inactive),1.78,5.95 (inactive),2.11 (inactive),0.0313 (inactive),1.1 (inactive),0.161,1.39 (inactive),0.865 (inactive),1.41
